Test results reported in PubChem BioAssay (EPA / NIEHS).
Inconclusive results are not listed. Activity calls are given as the source filed them. How the source made its calls: active means hit-call score of the fitted dose curve at least 0.9, where 1 is the maximum; inconclusive means response in the unintended direction; inactive means score below 0.9.

Target: Oxysterols receptor LXR-alpha (Homo sapiens) (UniProt Q13133)
Assay: ATG_LXRa_TRANS: Attagene TRANS-FACTORIAL HepG2 Assay for human Liver X Receptor alpha (LXRa) (AID 2282980)
Conditions: HepG2 Attagene TRANS reporter, LXRa transactivation
Protocol: ATG_TRANS is a cell-based, multiplexed-readout assay that uses HepG2, a human liver cell line, with measurements taken at 24 hours after chemical dosing in a 24-well plate.ATG_LXRa_TRANS is one of 30 assay component(s) measured or calculated from the ATG_TRANS assay. It is designed to make measurements of mRNA induction, a form of inducible reporter, as detected with fluorescence intensity signals by Reverse transcription polymerase chain reaction (RT-PCR) and Capillary electrophoresis technology.Data from the assay component ATG_LXRa_TRANS was analyzed into 1 assay endpoint. This assay endpoint, ATG_LXRa_TRANS, was analyzed in the positive analysis fitting direction relative to DMSO as the negative control and baseline of activity. Using a type of inducible reporter, measures of mRNA for gain-of-signal activity can be used to understand the reporter gene at the transcription factor-level as they relate to the gene NR1H3. Furthermore, this assay endpoint can be referred to as a primary readout, because this assay has produced multiple assay endpoints where this one serves a reporter gene function. To generalize the intended target to other relatable targets, this assay endpoint is annotated to the nuclear receptor intended target family, where the subfamily is non-steroidal.
Human liver HepG2 cells are transiently transfected with multiple reporter transcription units (MRTUs) in 6-well plates using FuGene 6 reagent (Roche; 3 ml FuGene/1 mg DNA). The MRTU constructs are regulated by a cis-regulating element (promoter). […] A major difference between the CIS and TRANS system is that in CIS activities of endogenous TFs are measured, whereas the TRANS assay evaluates changes in activities of exogenous, chimeric NR-Gal4 proteins. […] At the end of 24 hour incubation, total RNA was isolated using TriZol reagent (Invitrogen). The isolated RNA is then reverse-transcribed using oligo(dT) primer and Mo-MLV reverse transcriptase (Invitrogen) with DNAse I (Ambion) treatment for 30 min. The one-tenth of the produced cDNA was amplified by PCR using Taq DNA polymerase (Invitrogen) and two reporter sequence-specific primers. The PCR products were fluorescently labeled by primer extension with 6-arboxyfluorescein (6-FAM) 5'-labeled reporter sequence-specific primer (2 min at 95 C, 20 s at 68 C and 10 min at 72 C) and these products were digested with 5U of HpaI (New England Biolabs) for 2h at 37 C. The fragments were purified using Qiaquick PCR columns (Qiagen), analyzed on an ABI 3130xL genetic analyzer (Applied Biosystems) with peak positions identified by using a set of X-rhodamine (ROX)-labeled MapMarker1000 molecular weight standards (BioVentures). The raw capillary electrophoresis data was processed using Attagraph software (Attagene).

Sequence of Oxysterols receptor LXR-alpha (Homo sapiens) (Q13133 whole entry, looked up): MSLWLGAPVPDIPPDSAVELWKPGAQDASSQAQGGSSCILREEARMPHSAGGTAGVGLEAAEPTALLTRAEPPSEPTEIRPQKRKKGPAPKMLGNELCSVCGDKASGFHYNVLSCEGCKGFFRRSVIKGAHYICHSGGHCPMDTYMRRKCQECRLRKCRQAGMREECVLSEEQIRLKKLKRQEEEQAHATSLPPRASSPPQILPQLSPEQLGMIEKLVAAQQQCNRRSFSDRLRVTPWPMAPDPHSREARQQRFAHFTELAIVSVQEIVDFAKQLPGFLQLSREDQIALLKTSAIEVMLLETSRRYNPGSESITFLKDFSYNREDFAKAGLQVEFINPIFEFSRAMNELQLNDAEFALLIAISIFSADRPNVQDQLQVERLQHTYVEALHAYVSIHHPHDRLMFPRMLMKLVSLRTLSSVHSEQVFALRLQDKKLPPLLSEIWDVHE

Structure (SMILES)	outcome
COc1cccc(OC)c1O	inactive
COc1ccc(CCO)cc1	inactive
IC(I)I	inactive
CN(c1nccc(=O)[nH]1)C1CCN(c2nc3ccccc3n2Cc2ccc(F)cc2)CC1	inactive
Cc1ccc(N)c(S(=O)(=O)O)c1	inactive
ON=C1CCCCC1	inactive
CC(=O)NCCO	inactive
C=C1CC[C@H](O)C/C1=C/C=C1\CCC[C@]2(C)[C@@H]([C@H](C)/C=C/[C@H](C)C(C)C)CC[C@@H]12	inactive
COC(C)(C)CC(C)=O	inactive
O=C1CCCC=CCCCCCCCCCC1	inactive
c1ccc2cc(Nc3ccc(Nc4ccc5ccccc5c4)cc3)ccc2c1	inactive
CC(=O)O[C@@H]1C[C@@H]2CC[C@@]1(C)C2(C)C	inactive
CC(C)c1ccccc1O	inactive
CC(C)CCCCCCCCCCCCCCC(=O)O	inactive
C=Cc1ccncc1	inactive
Nc1ccc(NCCO)c([N+](=O)[O-])c1	inactive
CN1CCOCC1	inactive
O=c1c(O)c(-c2ccc(O)cc2)oc2cc(O)cc(O)c12	inactive
OCCOCCN1CCN(C2=Nc3ccccc3Sc3ccccc32)CC1	inactive
C=CC(=O)OCCCC	inactive

Structure (SMILES)	outcome
NC1CCCCC1N (stereo not given)	inactive
C=CC(=C)CCCC(C)(C)OC(C)=O	inactive
CC1=NN(c2ccc(S(=O)(=O)O)cc2)C(=O)C1	inactive
O=C1c2ccccc2C(=O)c2c(O)ccc(O)c21	inactive
CC(=O)O[C@@H]1CC2CCC1(C)C2(C)C (stereo not given in full)	inactive
CCCCCC(C)=O	inactive
CC(C)(N=C=O)c1cccc(C(C)(C)N=C=O)c1	inactive
CC(O)C1CCCCC1 (stereo not given)	inactive
CC(=O)C1(C)CC2=C(CCCC2(C)C)CC1C (stereo not given)	inactive
CCCCSCCCC	inactive
CCCC(C)=O	inactive
Cc1ncc[nH]1	inactive
c1ccc(CCc2ccccc2)cc1	inactive
c1ccc(CN(Cc2ccccc2)Cc2ccccc2)cc1	inactive
CCCCCCCCCCCC(=O)OC[C@@H](O)[C@H]1OC[C@H](O)[C@H]1O	inactive
CCC(Cl)C(Cl)C(Cl)CC(Cl)C(Cl)C(C)Cl (stereo not given)	inactive
C=COCCOCCOC=C	inactive
CC1CCC(C(C)C)C(O)C1 (stereo not given)	inactive
N#Cc1cscn1	inactive
COc1cc(Cl)c(OC)cc1N	inactive
